Compound activity deposited in PubChem BioAssay by National Center for Advancing Translational Sciences (NCATS).
Compounds with a hit are over-represented: about 4.1% of the library has one in this group of screens.
FMDV antiviral – High Throughput Screening for Foot and Mouth Disease Virus Antivirals. Potency, µM (series often up to 57.9 µM), hits mostly inhibitors. 410,000 tested, 1.2% active. FMDV antiviral cell-based qHTS; calls by dose curve; tested in HEK293T cells; note: read-out not given here; nearly all actives have a fitted effect of over 45% in size
AmpC detergent – qHTS Inhibitors of AmpC Beta-Lactamase (assay with detergent) | AmpC hydrolysis of nitrocefin, absorbance 480 nm, 0.01% Triton | Potency, µM (highest dose often 114 µM), actives largely listed as inhibitors | 370,000 tested, 0.041% active | AID 485294, 2010; note: nearly all actives have a fitted effect of over 25% in size
Target sequence (P00811 whole entry, looked up): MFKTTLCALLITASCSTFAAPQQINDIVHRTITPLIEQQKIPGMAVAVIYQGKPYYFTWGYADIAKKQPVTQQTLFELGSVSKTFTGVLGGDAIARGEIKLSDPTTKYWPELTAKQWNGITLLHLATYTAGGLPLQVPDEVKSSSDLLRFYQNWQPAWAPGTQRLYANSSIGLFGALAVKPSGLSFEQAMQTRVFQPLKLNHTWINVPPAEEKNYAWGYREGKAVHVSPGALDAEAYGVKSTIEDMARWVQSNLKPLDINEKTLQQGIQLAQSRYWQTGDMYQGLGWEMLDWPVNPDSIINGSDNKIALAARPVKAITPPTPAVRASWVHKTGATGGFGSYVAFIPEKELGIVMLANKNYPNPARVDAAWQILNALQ
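20 mM phosphate pH 7.0 + 0.01% (detergent screen) or 0.0001% Triton X-100; 5.3 nM AmpC reagent; cpd preinc 15 min RT; nitrocefin (800 uM stock) to start; A480 q20 s × 4 min; Activity was normalised to no-enzyme and no-compound control wells.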
AmpC inh no detg – qHTS Inhibitors of AmpC Beta-Lactamase (assay without detergent) | P00811 | AmpC nitrocefin hydrolysis, absorbance 480 nm, 0.0001% Triton | Potency, µM (top dose mostly 57.1 µM), most hits filed as inhibitors | 330,000 tested, 0.52% active; note: nearly all actives have a fitted effect of over 20% in size
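AmpC (5.3 nM in the dispensed reagent) in 20 mM phosphate pH 7.0 with 0.01% (detergent screen) or 0.0001% Triton X-100 was preincubated with compounds for 15 min at room temperature. Nitrocefin was then added from an 800 uM solution, and hydrolysis was followed at 480 nm.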
Sm TGR inh – qHTS Assay for the Inhibitors of Schistosoma Mansoni Peroxiredoxins | Schistosoma mansoni thioredoxin glutathione reductase (TGR), Q962Y6 | Potency, µM (doses to about 114 µM), hits mostly inhibitors | AID 485364, 2010 | purified TGR, DTNB reduction, TNB absorbance 405 nm | 360,000 tested, 3% active; note: nearly all actives have a fitted effect of over 60% in size
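First, TGR (20 nM dispensed) and NADPH were mixed with compound. Second, a 15 min room-temperature incubation followed. Third, further NADPH and then DTNB were added to start the reaction. Finally, TNB absorbance was monitored kinetically.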
AMA1-RON2 inh – qHTS for Inhibitors of AMA1-RON; Towards Development of Antimalarial Drug Lead: Primary Screen | Plasmodium falciparum AMA1 (3D7) - RON2 peptide interaction | AlphaScreen AMA1-biotinylated RON2 peptide binding | Potency, µM (titrated, usually from 58.2 µM), actives largely listed as inhibitors | 360,000 tested, 0.2% active | AID 720542, 2013; note: nearly all actives have a fitted effect of over 45% in size
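AMA1 (3D7) with his tag at 25 nM final met compounds first, then biotinylated RON2 peptide at 25 nM; detection used donor plus acceptor beads, 10 µg/mL apiece, read by AlphaScreen after 30 min at room temperature.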
Hits are given with their value; – = inactive; ? = inconclusive; · = no result given; ! = a repeat was not active. Unless noted, calls come from the whole dose curve; as a rule, active = well fitted curve in the direction sought with a large enough effect; inconclusive = small, poorly fitted or top-dose-only effect, or another doubt; inactive = no such curve, though single readings can be large; an effect the other way counts as inactive or inconclusive.

SMILES	FMDV antiviral	AmpC detergent	AmpC inh no detg	Sm TGR inh	AMA1-RON2 inh
O=Cc1[nH]c2ccccc2c1N(C(=O)CCl)c1ccccc1	?	–	–	0.89µM	–
CC(C)CCn1c(=O)c2sccc2n2c(CCCC(=O)NC(C)c3ccccc3)nnc12 (centres undefined)	–	–	·	–	·
COc1ccccc1NC(=O)Cn1c(=O)n(-c2cccc(C)c2)c(=O)c2c1c1cc(C)ccc1n2C	–	–	·	–	·
O=C1NC(=O)N(Cc2cccs2)C(=O)/C1=C/c1ccc(N2CCOCC2)cc1	?	–	–	?	–
O=C(CSc1ccc(Cl)cc1)Nc1ccccc1N1CCN(C(=O)c2ccccc2)CC1	13µM	–	–	–	–
Cc1ccc(NC(=O)C2CCN(S(=O)(=O)c3ccc4[nH]c(=O)ccc4c3)CC2)cc1C	–	–	·	–	·
CC(C)(C)c1ccc(OCc2ccc(C(=O)N/N=C/c3ccc(O)c(O)c3)cc2)cc1	?	–	14µM	–	–
COc1ccc(OC)c(NS(=O)(=O)c2cc3c(cc2Cl)N(C(C)=O)CCO3)c1	–	–	·	2.5µM	·
O=C(Sc1ccccc1)c1cccc(Cn2cc(C(F)(F)F)ccc2=O)c1	–	–	–	22.4µM	–
CCOc1cccc(CC(=O)NCc2ccc3c(c2)CCN3C(=O)c2cccc(C)c2)c1OCC	14.1µM	–	·	–	·
CC[C@@](N)(C(=O)O)c1ccc(C(=O)O)cc1	–	·	·	·	·
Cc1ccc(S(=O)(=O)N/N=C/c2cc(Br)c(C)o2)cc1	–	?	–	0.1µM	–
CN(C)c1nc(F)c(F)c(S(=O)(=O)c2ccccc2)c1F	–	–	–	40µM	–
COc1ccc(OC)c(N2C(=O)NC(=O)/C(=C\c3ccc([N+](=O)[O-])s3)C2=O)c1	–	–	–	11µM	–
Cc1cc(C)cc(N2C(=O)CC(Sc3ccccc3C(=O)O)C2=O)c1 (centres undefined)	–	–	–	1.26µM	–
O=C(Cn1cc2c(n1)CCCCC2)NCc1ccccc1	–	?	–	–	–
COc1cc(C2CC(=O)c3cnc(N4CCN(CCO)CC4)nc3C2)cc(OC)c1OC (centres undefined)	–	–	·	–	·
CC(C)(C)c1cc(C=C(C#N)C#N)cc(C(C)(C)C)c1O	3.98µM!	?	–	?	–
CCC(=O)N1CCc2cc(CNS(=O)(=O)c3ccc(Cl)s3)ccc21	–	–	·	–	·
CCN(CC)S(=O)(=O)c1ccc(NC(=O)c2ccc(N(C)S(C)(=O)=O)cc2)cc1	4µM	–	–	–	–
CCOc1ccccc1NC(=O)Cn1c(=O)n(Cc2ccco2)c(=O)c2cccnc21	–	–	·	–	·
O=C(c1cnc(N2CCN(c3ncccn3)CC2)c2ccccc12)N1CCN(c2ncccn2)CC1	–	–	–	–	–
COc1ccc(Cn2nnnc2CN2CCC(c3nc4ccccc4s3)CC2)cc1	20µM	?	–	–	–
O=S(NCc1ccccc1)C12CC3CC(CC(C3)C1)C2 (centres undefined)	·	?	–	–	–
COc1ccc(C(=O)Nn2c(SCC(=O)c3ccc(Cl)cc3)nc3ccccc3c2=O)cc1	–	–	–	–	–
SMILES	FMDV antiviral	AmpC detergent	AmpC inh no detg	Sm TGR inh	AMA1-RON2 inh
O=C1CN(C(=O)COc2ccc(Cl)cc2)C(c2ccc(F)cc2)c2cc(Br)ccc2N1 (centres undefined)	–	–	·	–	·
CCOc1ccc2[nH]c(=O)c(CN(Cc3ccco3)C(CC)c3nnnn3Cc3ccccc3)cc2c1 (centres undefined)	?	–	–	16µM	–
COc1ccc(-n2nc([N+](=O)[O-])c(=NCCC3=CCCCC3)n2O)cc1	–	–	–	–	16µM
Cc1cc(C(=O)NCC2CCC3(CCN(Cc4ccccc4C)CC3)O2)n(C)n1 (centres undefined)	–	·	·	·	·
C=CCNc1nnc(SC2CC(=O)N(c3ccc(OCCC)cc3)C2=O)s1 (centres undefined)	–	–	–	3.98µM	–
CCOC(=O)c1ccc(N2C(=O)CC(Sc3nnc(C)s3)C2=O)cc1 (centres undefined)	–	–	–	4.47µM	–
c1ccc(-c2cc(-c3ccccc3)[n+](-c3ccccc3)c(-c3ccccc3)c2)cc1	17.8µM	–	–	–	–
CN1C2CCC1/C(=C\c1ccccc1)C(=O)/C2=C\c1ccccc1	?	–	–	–	–
COc1cc(NC(=O)c2ccco2)c(C(=O)O)cc1OC	–	–	–	39.8µM	–
COc1ccc(C2=NO[C@@H]3[C@@H]4C[C@@H]([C@H]5C(=O)N(c6ccc7c(c6)OCO7)C(=O)[C@@H]45)[C@H]23)cc1OC	–	–	–	–	–
Cc1ccc(S(=O)(=O)NCC(c2ccc(N(C)C)cc2)N2CCc3ccccc32)cc1 (centres undefined)	–	–	·	–	·
Cc1ccc(-c2nnc3ccccc3c2C(=O)Nc2ccc(F)cc2)cc1	–	–	·	–	·
CCCNC(=O)c1cccc(S(=O)(=O)N2CC3(C)CC2CC(C)(C)C3)c1 (centres undefined)	–	?	–	–	–
CC(C)OC(=O)c1cn(Cc2c(F)cccc2F)c2sc(-c3ccc(NC(=O)C(C)C)cc3)c(CN(C)Cc3ccccc3)c2c1=O	–	·	·	·	·
CCN1CCN(c2cc(N3CCN(C(=O)c4ccco4)CC3)c3c4c(onc24)-c2ccccc2C3=O)CC1	?	–	–	7.08µM	22.4µM
CC(C)(C)c1ccc(C(=O)O/N=C(\N)c2ccccc2)cc1	0.71µM	–	–	–	–
CCc1ccc(NC(=O)CCNS(=O)(=O)c2ccc3c(c2)CCCC(=O)N3)cc1	–	–	·	–	·
CCN(CC)c1cc(NCCO)c([N+](=O)[O-])c2nonc12	–	–	–	–	–
O=C(O)c1ccccc1SC1CC(=O)N(c2ccc3c(c2)OCO3)C1=O (centres undefined)	–	–	–	2.24µM	–
CC(=O)Nc1cc(-c2ccc(C(=O)NC3CC3)cc2)cn2c(-c3cccc(C(F)(F)F)c3)cnc12	25.1µM	·	·	·	–
CCOc1cc(/C=C2\N=C(C)OC2=O)cc(Br)c1OCCc1ccccc1	·	–	–	–	–
CCN(CC)CCN(C(=O)CCS(=O)(=O)c1ccccc1)c1nc2cc3c(cc2s1)OCO3	–	–	–	8.91µM	–
O=C(O)CCNc1cc(N2CCN(C(=O)c3ccco3)CC2)c2noc3c2c1C(=O)c1ccccc1-3	–	–	–	15.8µM	31.6µM
CCCN1CCC(NC(=O)CC2C(=O)NCCN2Cc2ccccc2C)CC1 (centres undefined)	–	–	–	–	–
COc1ccc(N2CSC3=C(C#N)C(c4cc(OC)ccc4OC)CC(=O)N3C2)c(OC)c1 (centres undefined)	–	?	–	?	–
Cc1ccccc1-c1noc(-c2ccccc2OCC(=O)Nc2cccc([N+](=O)[O-])c2)n1	–	–	·	–	·
O=C(O)CN1C(=O)/C(=C\c2ccc(OC(=O)c3ccco3)cc2)SC1=S	–	–	–	–	–
